HT1080-NT tox = kills 2HG-producing HT-1080-NT fibrosarcoma cells. HT-1080-NT fibrosarcoma viability, CellTiter-Glo ATP luminescence, 48 h. Potency, µM (highest dose often 46.1 µM), usual class: cytotoxic. actives 1.6% (n = 360,000);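 note: NT is the 2HG producing partner of a matched IDH1 knockdown line; nearly all actives have a fitted effect of over 55% in size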
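Toxicity toward the 2HG-producing NT line was scored as %Activity, normalised to DMSO and no-cell wells, from CellTiter-Glo luminescence after 48 hours' treatment.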
DT40 TDP1 no CPT = qHTS for Inhibitors of human tyrosyl-DNA phosphodiesterase 1 (TDP1): qHTS in cells in absence of CPT; actives 15% (n = 420,000); AID 686978, 2013; DT40 Tdp1-/- hTDP1 cells, no CPT, ATP luminescence, 48 h; Potency, µM (titrated, usually from 46.2 µM), actives largely listed as inhibitors; note: nearly all actives have a fitted effect of over 55% in size
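Luminescent ATP content (CellTiter-Glo) served as the growth readout. Knockout chicken DT40 cells expressing human TDP1 were exposed to compounds without camptothecin for a minimum 48 hr at 37 °C.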
HepG2 tox = HepG2 cytotoxicity, counter-screen for TGF-b inhibitors | actives 0.76% (n = 410,000) | AID 588856 | Potency, µM (top dose mostly 46.1 µM), usual class: cytotoxic | HepG2 CAGA-GFP viability, ATP luminescence, 18 h
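CellTiter-Glo luminescence gave cytotoxicity after 18 hours at 37 degrees C. The cells were HepG2 CAGA-GFP in 1% FBS DMEM, stimulated with 500 pg/mL TGF-beta after compound addition. %Activity was normalised to no-cell wells (complete cell-killing) and DMSO (no toxicity), and curves were fitted and classified.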
TDP1 cell CPT = DT40-hTDP1 cell growth loss with CPT; actives 12% (n = 420,000); chicken DT40 Tdp1-/-;hTDP1 cells + 20 nM CPT, ATP luminescence, 48 h; Potency, µM (top dose mostly 46.2 µM), usual class: inhibitors; note: nearly all actives have a fitted effect of over 55% in size
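Cell growth measured by CellTiter-Glo luminescence after a minimum 48 h, 37 C compound exposure with 20 nM CPT in Tdp1-knockout DT40 cells stably expressing hTDP1, seeded 400/well; qHTS titration format.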
TGFb inhibitor = TGF-b pathway inhibition | HepG2 CAGA-GFP TGF-b/SMAD3 reporter, GFP fluorescence, 18 h; TGF-beta stimulated, 500 pg/mL final | actives 1.2% (n = 410,000) | Potency, µM (doses to about 46.1 µM), hits mostly inhibitors | AID 588855; note: nearly all actives have a fitted effect of over 65% in size
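Inhibition was scored as loss of TGF-beta-induced (500 pg/mL final, 18 hours, 37 degrees C) GFP in HEPG2 cells carrying a CAGA-GFP reporter, in DMEM with 1% FBS. Well GFP was summed per cell; Activity was normalised to unstimulated and stimulated DMSO wells, then concentration-response fitting.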
HT1080 IDH1KD tx = HT-1080 IDH1 knockdown cell toxicity (counter line). HT-1080 IDH1 knockdown viability, ATP luminescence, 48 h. Potency, µM (highest dose often 46.1 µM), most hits filed as cytotoxic. AID 686971. actives 2% (n = 360,000)
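CellTiter-Glo luminescence after 48 h compound exposure at 37 degrees C of IDH1-knockdown HT-1080 cells in 5% FBS RPMI. %Activity scaled between DMSO wells and cell-free media wells, with curves fitted and assigned curve classes.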
Large screens that a line does not name were inactive. An excerpt weighted towards active compounds, which were near 17% of everything screened. Calls come from the whole dose curve; as a rule, active = well fitted curve in the direction sought with a large enough effect; inconclusive = small, poorly fitted or top-dose-only effect, or another doubt; inactive = no such curve, though single readings can be large; an effect the other way counts as inactive or inconclusive.

Nc1cc2c3c(cccc3c1)C(=O)N(CCN1CCCC1)C2=O	HT1080-NT tox 20.6µM, DT40 TDP1 no CPT 1.16µM, TDP1 cell CPT 0.731µM, TGFb inhibitor inconclusive, HT1080 IDH1KD tx inconclusive
COc1cc(SC)ccc1C(=O)Nc1cccc(C)n1	DT40 TDP1 no CPT 5.8µM, TDP1 cell CPT inconclusive
Cc1noc(C)c1-c1ccc(C(=O)NCC(C)C)c2occc12	DT40 TDP1 no CPT inconclusive, TDP1 cell CPT inconclusive
CCOc1cc(NC(=O)c2ccccn2)c(OCC)cc1NC(=O)c1ccccc1	DT40 TDP1 no CPT 21µM, TDP1 cell CPT inconclusive
Nc1nc2ccccc2n1/N=C/c1cccnc1	none
COCC(=O)Nc1cc(C(=O)N2CCOc3ccccc3C2)cc2nc(-c3cccnc3)n(C)c12	none (no result: HT1080-NT tox, HepG2 tox, TGFb inhibitor, HT1080 IDH1KD tx)
CCC(C)Sc1cc(-c2nc3ccccn3c2NC2CCCCC2)ccc1OC (stereo not drawn)	HT1080-NT tox 26µM, DT40 TDP1 no CPT 15µM, TDP1 cell CPT 12µM, TGFb inhibitor inconclusive, HT1080 IDH1KD tx 18µM
CC(C)N(C(=O)[C@H]1C[C@H](CC(=O)NCC23CC4CC(CC(C4)C2)C3)C(=O)N2CCc3c([nH]c4cc(-c5ccco5)ccc34)[C@]12C)C(C)C	DT40 TDP1 no CPT inconclusive, TDP1 cell CPT inconclusive, TGFb inhibitor inconclusive
CN(C(=O)c1cccc(NC(=O)Cc2ccc(NC(=O)C3CCN(S(=O)(=O)c4cccc([N+](=O)[O-])c4)CC3)cc2)c1)C1CCCC1	DT40 TDP1 no CPT inconclusive, TDP1 cell CPT inconclusive
CCOC(=O)c1ccc(N2C(=O)c3n[nH]c(-c4cccs4)c3C2c2ccc(C(C)C)cc2)cc1 (stereo not drawn)	DT40 TDP1 no CPT 16.4µM, TDP1 cell CPT inconclusive, TGFb inhibitor inconclusive (no result: HT1080-NT tox, HT1080 IDH1KD tx)
CCc1cccc(NC(=O)Cn2c(C(=O)OC)cc3sc(Cl)cc32)c1	DT40 TDP1 no CPT inconclusive, TDP1 cell CPT inconclusive (no result: HT1080-NT tox, HT1080 IDH1KD tx)
COc1ccc(OC)c(C2=Nn3c(nnc3-c3cccc(OC(C)C)c3)SC2)c1	DT40 TDP1 no CPT 12µM, TDP1 cell CPT 13µM
O=C(CN(Cc1ccccc1)C(=O)CCl)c1cccc(Br)c1	HT1080-NT tox 21µM, DT40 TDP1 no CPT 16µM, TDP1 cell CPT 9.2µM, TGFb inhibitor inconclusive, HT1080 IDH1KD tx 16µM
COC(=O)c1ccc(NC(=O)CC2C(=O)N(c3cccc(OC)c3)C(=O)N2Cc2ccco2)cc1 (stereo not drawn)	DT40 TDP1 no CPT inconclusive, TDP1 cell CPT 16µM (no result: HT1080-NT tox, HT1080 IDH1KD tx)
O=C(NC(O)C(=O)c1cccs1)c1cccnc1 (stereo not drawn)	DT40 TDP1 no CPT inconclusive, TDP1 cell CPT inconclusive
CCOC(=O)c1sc(N=NC2=C(O)CC(C)(C)CC2=O)c(C(=O)OCC)c1C	DT40 TDP1 no CPT 14.6µM, TDP1 cell CPT inconclusive
COc1cc(NC(=O)CSc2ccc(-c3sc(C)nc3C)nn2)cc(OC)c1	DT40 TDP1 no CPT 18.4µM, TDP1 cell CPT 20.6µM, TGFb inhibitor inconclusive (no result: HT1080-NT tox, HT1080 IDH1KD tx)
COc1ccc(-[n+]2c(C)cc(/C=C3\Sc4ccccc4N3C)cc2C)cc1	HT1080-NT tox 4.1µM, DT40 TDP1 no CPT 0.0073µM, TDP1 cell CPT 0.015µM, HT1080 IDH1KD tx 2.3µM
Cc1ccc(C)c(NC(=O)CN2C(=O)c3cccnc3Oc3ccc(C)cc32)c1	DT40 TDP1 no CPT inconclusive, TDP1 cell CPT inconclusive (no result: HT1080-NT tox, HT1080 IDH1KD tx)
COCCn1c(C)cc(O)c(C(c2ccc(F)cc2)N2CCN(c3ccccc3)CC2)c1=O (stereo not drawn)	none (no result: HT1080-NT tox, HT1080 IDH1KD tx)
CN(C(=O)c1ccc(NC(=O)Cc2cccc(NC(=O)C3CCCN(C(=O)C4CCC4)C3)c2)cc1)C1CC1 (stereo not drawn)	DT40 TDP1 no CPT inconclusive
CCOC(=O)C1CCCN(C(=O)c2sc3nc(-c4ccc(F)cc4)cn3c2C)C1 (stereo not drawn)	DT40 TDP1 no CPT 26µM, TDP1 cell CPT inconclusive
CC(=O)Oc1ccc(CC(C(=O)O)N2C(=O)c3ccccc3C2=O)cc1 (stereo not drawn)	none
CCCNC(=O)CS(=O)(=O)Cc1nc(-c2ccccc2C)oc1C	none
COc1ccc2[nH]c3c(c2c1)CCN1C(=O)C(CC(=O)NCC24CC5CC(CC(C5)C2)C4)C[C@H](C(=O)N2CCCCC2)[C@@]31C (stereo partly drawn)	DT40 TDP1 no CPT 18µM, TDP1 cell CPT inconclusive, TGFb inhibitor inconclusive
Cc1nc2sc(C(c3ccco3)N3CCN(c4ccccc4)CC3)c(O)n2n1 (stereo not drawn)	TDP1 cell CPT inconclusive
